Experimental data: PMC4336329 (PLoS ONE, 2015)
Among all 310,000 compounds or so, about 2,200 (0.71%) showed an effect of 50% or more. Effects have a minus sign here. What follows is part of a selection rich in strong results, with near analogues and random picks from the rest.

biological target: human ether-à-go-go-related gene (hERG) potassium channel (human, UniProt Q12809); test: primary screen, population patch clamp on CHO cells stably expressing hERG; higher = less effect of the substance
Sequence (Q12809 whole entry, looked up): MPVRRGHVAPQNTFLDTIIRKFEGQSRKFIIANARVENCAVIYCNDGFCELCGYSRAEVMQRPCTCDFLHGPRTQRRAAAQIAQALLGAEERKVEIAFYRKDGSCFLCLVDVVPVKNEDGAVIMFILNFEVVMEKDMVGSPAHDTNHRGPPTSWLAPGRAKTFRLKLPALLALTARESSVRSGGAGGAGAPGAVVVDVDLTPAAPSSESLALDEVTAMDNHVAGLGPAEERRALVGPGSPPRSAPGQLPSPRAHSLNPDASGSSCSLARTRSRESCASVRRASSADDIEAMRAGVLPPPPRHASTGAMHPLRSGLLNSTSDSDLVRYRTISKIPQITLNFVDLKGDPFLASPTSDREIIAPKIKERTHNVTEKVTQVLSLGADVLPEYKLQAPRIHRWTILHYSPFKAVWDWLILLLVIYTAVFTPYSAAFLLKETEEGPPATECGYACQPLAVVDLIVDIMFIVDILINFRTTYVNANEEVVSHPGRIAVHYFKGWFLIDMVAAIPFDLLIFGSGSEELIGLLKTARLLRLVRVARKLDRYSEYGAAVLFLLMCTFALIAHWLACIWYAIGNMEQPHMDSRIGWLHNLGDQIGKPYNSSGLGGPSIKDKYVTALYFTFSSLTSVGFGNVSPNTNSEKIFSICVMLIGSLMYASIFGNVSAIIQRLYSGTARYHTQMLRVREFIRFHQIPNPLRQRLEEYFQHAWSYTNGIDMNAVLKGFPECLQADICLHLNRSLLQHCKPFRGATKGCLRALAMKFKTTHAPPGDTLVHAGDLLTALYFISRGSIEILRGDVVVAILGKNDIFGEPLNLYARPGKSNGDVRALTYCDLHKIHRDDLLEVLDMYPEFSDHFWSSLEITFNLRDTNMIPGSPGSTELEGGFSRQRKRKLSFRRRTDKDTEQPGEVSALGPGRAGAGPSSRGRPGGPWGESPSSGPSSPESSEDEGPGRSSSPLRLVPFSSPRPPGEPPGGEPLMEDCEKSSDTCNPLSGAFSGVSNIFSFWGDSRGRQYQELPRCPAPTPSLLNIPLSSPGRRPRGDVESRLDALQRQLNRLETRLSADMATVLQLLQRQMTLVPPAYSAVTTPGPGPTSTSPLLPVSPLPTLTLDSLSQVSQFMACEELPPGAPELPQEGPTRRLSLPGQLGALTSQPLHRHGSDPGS

| Compound | hERG current change (%, negative = inhibition) at 1uM |
| --- | --- |
| COc1cc(S(=O)(=O)N2CCN(C)CC2)ccc1Cl | 14.8% |
| COc1ccc(S(=O)(=O)NCC2CCCN(C(=O)c3cccnc3C)C2)cc1 (centres unmarked) | 14% |
| Cc1ccc(S(=O)(=O)Nc2ccc3c(c2)nc(CCN2CCOCC2)n3C)cc1 | 6.29% |
| CC(C)CCC(CCNCc1ccccn1)c1ccc2c(c1)OCO2.Cl (centres unmarked) | -79.1% |
| COc1cccc(CN(C(=O)CN2C(=O)c3ccccc3S2(=O)=O)C(C(=O)NCC2CCCO2)c2ccco2)c1 (centres unmarked) | -50.1% |
| COc1cccc(C2=NOC(C(=O)N3CCN(C(=O)c4ccco4)CC3)C2)c1 (centres unmarked) | -16.3% |
| O=C(COc1coc(CN2CCN(c3ccccc3)CC2)cc1=O)Nc1ccccc1 | 10.3% |
| O=C(COc1ccc(Cl)cc1)N1CCN(C2CCCC2)CC1.O=C(O)C(=O)O | -68.4% |
| Cc1c(C(=O)c2ccccc2)c(=O)n(C)c(=O)n1C | 9.65% |
| CCc1ccc(Nc2ncc3c(n2)CC(c2ccco2)CC3=O)cc1 (centres unmarked) | 5.43% |
| CCN(CC)C(=O)CSc1nc2c(sc(=S)n2Cc2ccco2)c(=O)n1-c1ccccc1 | 5.26% |
| Cc1ccc2c(c1)c1c3n2CCN=C3CCC1.Cl | -65.6% |
| CC(C)(C)OC(=O)NC(CNCc1ccccc1)Cc1ccccc1 (centres unmarked) | 3.93% |
| Cc1ccc(NC(=O)c2c3c(nc4ccccc24)CCC3)cc1 | 7.04% |
| Cc1ccccc1OCCN1CCC(Cc2ccccc2)CC1.O=C(O)C(=O)O | -10% |
| COCCCN(C)C1CCN(C(=O)Nc2ccc(F)cc2)CC1 | -2.37% |
| O=C(c1ccc(F)cc1)C1CCN(C(=O)c2ccc(F)cc2)CC1 | 2.31% |
| CSc1ccc(C(=O)C2CCCN(Cc3cnc(SC)nc3)C2)cc1 (centres unmarked) | -33.7% |
| CCOc1ccc(N(C(=O)c2cnsn2)C(C(=O)NC2CCCCC2)c2ccncc2)cc1 (centres unmarked) | -52.1% |
| COc1ccc(N2CCC(CNC(=S)Nc3cccc(OC)c3)C2)cc1 (centres unmarked) | 8.46% |
| Cc1ccc(OCCN(C)C(=O)c2cc(COc3ccc(F)cc3F)on2)cc1 | -0.323% |
| COc1ccc(/C=C/CN2CCCC(CCC(=O)NCc3ccc(F)c(F)c3)C2)cc1 (centres unmarked) | -54.3% |

| Compound | hERG current change (%, negative = inhibition) at 1uM |
| --- | --- |
| Cc1nccn1CC(O)COc1ccc([N+](=O)[O-])cc1 (centres unmarked) | -41.3% |
| CCOc1ccccc1CN1CCN(Cc2cccc3c2OCO3)CC1CCO (centres unmarked) | -2.66% |
| COc1ccc2nc3sc(C(=O)N4CCN(C)CC4)cc3cc2c1 | -12% |
| O=c1c(=Nc2ccccc2O)c(=O)c2ccccc12 | 17.3% |
| O=C(c1ccccc1)c1ccc(NCCCn2ccnc2)c([N+](=O)[O-])c1 | -65.4% |
| O=C(Nc1ccc(Cl)cc1)Nc1ccc2c(c1)OCO2 | 12.5% |
| Cc1nnc2ccc(-c3cccc(NC(=O)c4ccc(Br)o4)c3)nn12 | -52.2% |
| COc1cc(OC)cc(C(=O)N2CCN(Cc3ccccc3Br)CC2)c1 | 9.25% |
| O=C(N1CCOCC1)N1c2ccccc2CC(N2CCOCC2)c2ccccc21 (centres unmarked) | 17% |
| CN1CCN(CC(=O)Nc2c(C(=O)c3ccccc3)oc3ccccc23)CC1 | -83.2% |
| CCC(C)[C@H](NC(=O)[C@@H]1CSC2c3ccccc3C(=O)N21)C(=O)N1CCCCC1 (some centres unmarked) | 8.7% |
| CC1CCN(CCCCOc2ccc(C(=O)c3ccccc3)cc2)CC1.O=C(O)C(=O)O | -72.4% |
| Cc1ccnc(SCc2ccc([N+](=O)[O-])cc2)n1 | -1.04% |
| COc1ccccc1CCNC(=O)C(=O)NCC1OCCN1S(=O)(=O)c1cc(F)ccc1F (centres unmarked) | 8.74% |
| COc1ccc(/C=N/NC(=O)c2cccc(Br)c2)cc1CN1CCOCC1 | -38.5% |
| CCN(CC)CCOC(=O)c1ccc(Cl)cc1Cl.Cl | -8.41% |
| CCCCCCCN1C(N(C)C)=NC[C@@H]1Cc1ccccc1 | -69% |
| CN(c1ccccc1)c1nc(N)c([N+](=O)[O-])c(N2CCCCC2)n1 | 7.57% |
| O=C(Nc1ccnn1C1CCN(Cc2ccc(C#CCCO)cc2)CC1)c1cccc(F)c1 | -37.5% |
| Cc1ccc(C(=O)CSc2nnc(COc3ccc(C#N)cc3)n2-c2ccccc2)cc1 | 11.8% |
| CCc1nc(SCC(=O)NC2CC2)c2c(C)c(C)sc2n1 | -4.16% |
| O=C(c1ccc(-c2cccc(C(F)(F)F)c2)o1)N1CCCCCCC1 | 5.25% |

| Compound | hERG current change (%, negative = inhibition) at 1uM |
| --- | --- |
| N#Cc1ccccc1OCCCNC1CCCC1.O=C(O)C(=O)O | 2.23% |
| O=C(c1ccc2c(c1)OCO2)C1CCCN(Cc2cc(F)ccc2-n2cccn2)C1 (centres unmarked) | -78.2% |
| CC1(C(=O)NC(=S)N(Cc2ccccc2)c2ccccn2)CC1(Cl)Cl (centres unmarked) | 12.4% |
| CCNC(=O)NC(=O)C(C)N1C(=O)NC(c2ccccc2)(c2ccccc2)C1=O (centres unmarked) | -2.55% |
| Cc1ccc(C2=NN(CC(=O)O)C(=O)CC2)cc1 | -9.99% |
| CN(C(=O)CSc1nnc(CNC(=O)c2ccccc2)o1)c1ccccc1 | 1.84% |
| COc1ccccc1N1CCN(CCCC(=O)c2ccc(F)cc2)CC1 | -43.2% |
| CC1(c2ccc(OC(F)F)cc2)NC(=O)N(CC(=O)Nc2ccc(OC(F)F)cc2)C1=O (centres unmarked) | -100% |
| COc1cccc(OC)c1CN1CCCC(C(=O)c2ccccc2SC)C1 (centres unmarked) | -37.8% |
| COc1ccc(NC(=O)CN2CCN(CC(=O)Nc3ccccc3Cl)CC2)c(OC)c1 | -48% |
| COc1ccc(-c2cc(-c3ccco3)[nH]c(=O)c2C#N)cc1OC | 13.5% |
| Cn1c2ccccc2n2c(=O)c(=O)n(CC(=O)N3CCCc4ccccc43)nc12 | -1.27% |
| O=C(C1CC(=O)N(c2ccc(F)cc2)C1)N1CCN(c2ccc(F)cc2)CC1 (centres unmarked) | -71.1% |
| Cc1ccsc1C(=O)C1CCCN(Cc2ccc(-n3cccn3)cc2)C1 (centres unmarked) | -3.18% |
| CC(C)(C)OC(=O)N/N=C\c1ccc(OC(=O)c2ccco2)cc1 | 10.8% |
| CC(=O)NCCC(=O)Nc1nc2ccc(Oc3ccccc3)cc2s1 | 2.19% |
| CCC(=O)N1CCN(CCN=CC2=C(O)CC(c3ccc(OC)cc3)CC2=O)CC1 (centres unmarked) | 8.12% |
| COc1ccc(NC(=O)CSc2n[nH]c(-c3ccccn3)n2)cc1 | 13% |
| COc1ccc(C(=O)C2CCCN(Cc3ccc(C)s3)C2)cc1OC (centres unmarked) | -32.5% |
| COC(=O)c1[nH]c2ccccc2c1NC(=O)CN1CCCCCC1 | -3.6% |
| O=C1CS/C(=N/N=C2C3CC4CC(C3)CC2C4)N1 | -4.65% |
| O=C(CN1CCN(Cc2ccccc2)CC1)Nc1ccc(Br)cc1 | -48.3% |

| Compound | hERG current change (%, negative = inhibition) at 1uM |
| --- | --- |
| COc1ccc(OC)c(-n2c(CN3CCC(C(N)=O)CC3)nc3ccccc3c2=O)c1 | 7.22% |
| COc1ccc(N(C(=O)c2cnsn2)C(C(=O)NC2CCCCC2)c2ccncc2)cc1 (centres unmarked) | 7.11% |
| COC(=O)c1ccc(S(=O)(=O)NCCSc2nnc3c4ccccc4n(C)c3n2)cc1 | 1.09% |
| CN1CCC(=NOc2ccc([N+](=O)[O-])cc2)CC1 | -56% |
| CCC(=O)Nc1cccc(C(=O)Nc2nccs2)c1 | 8.98% |
| COc1ccc(CCNCC(O)COc2cccc(C(C)=O)c2)cc1OC.O=C(O)C(=O)O (centres unmarked) | 16% |
| c1ccc(SCCOCCN2CCc3ccccc3C2)cc1 | -62.7% |
| CCOC(=O)N1CCN(C(=O)C2CCCN(c3nc4ccc(OCC)cc4s3)C2)CC1 (centres unmarked) | -3.97% |
| COc1ccc(CN(C)CC(O)COC(c2ccccc2)c2ccccc2)c(OC)c1OC (centres unmarked) | -43.6% |
| O=C(c1cccnc1NCc1ccc(F)cc1)N1CCOCC1 | 5.16% |
| Cc1cccc(C(=O)O/N=C(\N)CS(=O)(=O)c2ccccc2)c1 | 5.74% |
| O=C(c1ccc(F)cc1)C1CCN(C(=O)NCc2ccccc2)CC1 | -5.59% |
| COC(=O)c1ccc(Cn2cnc3c(cnn3-c3ccc(C)c(C)c3)c2=O)o1 | 7.86% |
| CCOC(=O)C1(CCCc2ccccc2)CCN(CCCn2cccn2)CC1 | -84.6% |
| CCOC(=O)c1cc2cc(OCc3ccccc3)ccc2nc1C | 8.83% |
| Cc1cc(=O)[nH]c(SC(C)C(=O)Nc2cccc3ccccc23)n1 (centres unmarked) | 6.33% |
| O=C(NC(=S)Nn1cnc2c(cnn2-c2ccccc2)c1=O)c1ccc(Cl)cc1 | 11.4% |
| Clc1ccccc1OCCN1CCC(Cc2ccccc2)CC1.O=C(O)C(=O)O | 10.6% |
| Cc1ccc(S(=O)(=O)N2CCOC23CCN(C(=O)C(=O)NCCC(C)C)CC3)cc1 | 4.48% |
| Cc1ccc(C(=O)c2c3ccc(C(F)(F)F)cc3[n+]([O-])n2CCC(N)=O)cc1 | -28.8% |
